# Sampled rows, rich in hits. Any-hit rate of the full collection: about 2.2%.
# TDP-43 yeast inh = qHTS of TDP-43 Inhibitors. TDP-43 expressing yeast growth rescue, BacTiter-Glo, 24 h. Potency, µM (series often up to 46.1 µM), actives largely listed as activators. actives 1.8% (n = 410,000). AID 652104, 2013; note: nearly all actives have a fitted effect of over 50% in size
#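 Cell-based yeast growth screen: TDP-43 expression induced in galactose, inoculum OD600=0.02 after raffinose pregrowth to mid-log. Read-out BacTiter-Glo luminescence at 24 hr, 30 deg C; inhibition of toxicity seen as signal increase.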
# FUS suppressor = qHTS for Suppressors of FUS Proteinopathy: Primary screen using FUS-linked yeast assay; Potency, µM (doses to about 76.6 µM), hits mostly activators; S. cerevisiae FUS-expressing, growth rescue, OD600, 24 h; actives 0.24% (n = 390,000); AID 1347120, 2019; note: nearly all actives have a fitted effect of over 55% in size
#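 Cultures pregrown in 2.5% raffinose medium are shifted to minimal medium containing 2% galactose to express toxic FUS. Compounds are tested at several concentrations. After 24hr at 30C, growth is quantified at 600 nm absorbance.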
# Abeta yeast res = qHTS for compounds that reverse cellular toxicity of Amyloid beta (A-beta) peptide in yeast: Primary Screen; actives 0.063% (n = 410,000); Potency, µM (top dose mostly 46.1 µM), actives largely listed as activators; AID 1347071, 2019; yeast expressing A-beta42, growth rescue, OD600, 48 h; response scale: 0% DMSO, 100% iron-clioquinol control; note: nearly all actives have a fitted effect of over 55% in size
#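 Growth rescue measured by 600 nm absorbance after 48 h yeast culture at 30 C with compound. Values normalized between DMSO and an equimolar ferric chloride plus clioquinol control.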
# Mito fusion yeast = qHTS Assay for Small Molecule Inhibitors of Mitochondrial Division or Activators of Mitochondrial Fusion | S. cerevisiae fusion-defective mutant growth rescue, CellTiterGlo 48 h | Potency, µM (highest dose often 46.1 µM), hits mostly activators | actives 0.23% (n = 320,000); note: nearly all actives have a fitted effect of over 45% in size
#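 Yeast fusion mutant, YPEG (non-fermentable carbon), compound, 48 h at 37C non-permissive; CellTiterGlo added, 10 min RT, luminescence read. Rescued growth = division inhibition.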
# aSyn rescue = qHTS of alpha-syn Inhibitors; Yeast expressing alpha-synuclein, growth rescue, BacTiter-Glo, 24 h; AID 652106, 2013; actives 0.14% (n = 370,000); Potency, µM (doses to about 46.1 µM), most hits filed as activators; note: nearly all actives have a fitted effect of over 65% in size
#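 Galactose-induced alpha-syn yeast (OD600=0.02, raffinose-pregrown) + pinned cpd, 24 hr, 30 deg C; growth by BacTiter-Glo luminescence. Growth restoration scores as activation.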
# Numbers stand for hits; – = inactive; ? = inconclusive; · = no result shown. Calls come from the whole dose curve; as a rule, active = well fitted curve in the direction sought with a large enough effect; inconclusive = small, poorly fitted or top-dose-only effect, or another doubt; inactive = no such curve, though single readings can be large; an effect the other way counts as inactive or inconclusive.
SMILES,TDP-43 yeast inh,FUS suppressor,Abeta yeast res,Mito fusion yeast,aSyn rescue
Cc1ccc(N/C(C(Cl)=C(Cl)Cl)=C(/Cl)[N+](=O)[O-])c(C)c1,13µM,–,–,·,–
C/C(=N\Nc1cc(C)nc(-c2ccccc2O)n1)c1ccccc1O,11µM,–,–,–,–
COc1ccc(CN(Cc2ccccc2)C(=O)c2cccc(C#N)c2)cc1COc1ccc(NC(C)=O)cc1,·,·,·,·,–
O=C1c2cccn2CC2Cc3ccccc3N12 (stereo unspecified),·,–,·,·,·
Cc1cccc(NC(=O)CSCC(=O)N(C)CCOc2ccc(Cl)cc2)c1,13µM,–,–,–,–
COc1ccccc1NC(=O)c1sc2nc(-c3cc4cc(Cl)ccc4oc3=O)[nH]c(=O)c2c1C,–,–,–,·,·
COc1ccc(C2CC(=O)N(Cc3cccc(C)c3)c3c2c(C)nn3-c2nc(C)cc(C)n2)c(OC)c1 (stereo unspecified),?,–,–,·,·
Cc1nc2c(-c3ccccc3)c(C)nn2c(C)c1CCC(=O)N1CCN(c2ccc(F)cc2)CC1,14.1µM,–,–,·,·
COc1cc(OC)c(NC(=O)C(c2ccccc2)N2Cc3ccccc3C2=O)cc1Cl (stereo unspecified),–,–,–,·,·
N#C/C(=C\c1ccc(-c2cccc(Cl)c2)o1)C(=O)Nc1cccc(C(F)(F)F)c1,–,–,–,·,·
CCC[C@H]1[C@@H](OC(=O)NC2CCC2)CC[C@@]23CCCN2C(=O)CCC[C@@H]13,·,–,·,·,·
COc1ccc(/C(N)=N/OC(=O)c2cccs2)cc1,15.8µM,–,–,–,–
O=C(OCc1ccc(CSc2nnc(-c3cccc4ccccc34)o2)cc1)c1ccc(F)cc1,·,–,·,·,·
Cc1c(C(=O)c2ccc3c(c2)OCO3)ccc2c1OCO2,17.8µM,·,–,·,–
COc1ccc(CC(=O)N2CCc3cc(OC)c(OC)cc3C2)cc1,–,–,–,–,–
CCOc1ccccc1NC(=O)C1CCCC1,–,–,–,·,–
CCc1ccc(-n2c(=O)c3c4c(sc3n(CC(=O)c3ccc(F)cc3)c2=O)CCC4)cc1,–,–,–,·,·
CCCCC(=O)NC(c1cccs1)c1cc(Cl)c2cccnc2c1O (stereo unspecified),–,–,?,–,22µM
O=C(N/N=C/c1ccccn1)c1[nH]c2ccc([N+](=O)[O-])cc2c1-c1ccccc1,–,31.6µM,–,–,?
COc1ccccc1CC(=O)Nc1ccc2nc(Nc3cccc(C(F)(F)F)c3)cc(C)c2c1,12.6µM,?,–,·,·
N=c1c2c(-c3ccccc3)c(-c3ccccc3)n(CCc3ccccc3)c2ncn1C1CCC(O)CC1 (stereo unspecified),·,–,·,·,·
Fc1ccc2[nH]c3c(c2c1)CN(C(=S)NCc1ccccc1)CC3,16µM,–,?,?,–
O=C(Cc1ccccc1)n1nc(-c2ccco2)nc1SCc1ccccc1,11µM,–,–,–,–
CCCCn1c(=O)c2oc3ccccc3c2n(Cc2ccc(OC)cc2)c1=O,–,–,–,·,·
Nc1[nH]c(C(=O)c2ccc(Br)cc2)c(-c2ccc(Br)cc2)c1C(=O)N1CCCCC1,·,–,·,·,·
SMILES,TDP-43 yeast inh,FUS suppressor,Abeta yeast res,Mito fusion yeast,aSyn rescue
Cc1cc(N)n2ncc(-c3ccc(Cl)cc3)c2n1,8.9µM,–,–,–,–
Cc1onc(-c2ccccc2)c1C(=O)N/N=C/C(Br)=C/c1ccccc1,17.8µM,·,–,?,?
Cc1c(C(=O)Nc2ccc(N3CCOCC3)cc2)oc2ccccc12,7.94µM,–,–,–,–
O=c1[nH]c(C2CCCN(S(=O)(=O)c3ccccc3Cl)C2)nc2c1nnn2Cc1ccc2c(c1)OCCO2 (stereo unspecified),–,14µM,·,–,–
O=C(CSc1nc2ncccc2o1)Nc1cccc(C(F)(F)F)c1,10µM,–,13µM,·,·
Cc1cc(OCC(=O)Nc2ccc(C(=O)OC3CCCCC3)cc2)cc(C)c1Cl,–,–,–,·,·
CCOC(=O)Cc1nc(N2CCN(CCO)CC2)c2c(C)c(C(=O)OCC)sc2n1,·,–,·,·,·
CCOC(=O)C1=C(Cc2ccc(C)cc2)C(=O)c2ccccc2C1=O,·,·,·,–,·
CC(Oc1ccccc1)C(=O)NNC(=O)c1ccccn1 (stereo unspecified),?,·,?,–,–
O=S(=O)(c1ccccc1Br)N1CCN(c2ncccn2)CC1,13µM,–,–,–,?
OCCCn1c(C2CCCN2c2nc(-c3ccc(Cl)cc3)cs2)nc2cc(Cl)c(Cl)cc21 (stereo unspecified),?,?,–,·,–
COc1cc(NC(=O)C2CCCN(S(=O)(=O)c3ccc(Br)s3)C2)cc(OC)c1 (stereo unspecified),·,–,·,·,·
COC(=O)/N=C(/Cc1ccc(OC)cc1)c1ccc(OC)cc1,22µM,–,–,–,–
CCn1c(=O)c(-c2ccccc2)c(O)c2ccccc21,?,–,–,–,–
COc1ccc(NS(=O)(=O)c2ccc(-c3cnc(C4CC4)o3)cc2)cc1Cl,–,?,–,·,·
COc1ccc(Br)c(C(=O)N2CCN(S(=O)(=O)/C=C/c3ccccc3)CC2)c1,13µM,–,–,–,–
COc1ccc(S(=O)(=O)Nc2cccc3ccccc23)cc1,·,·,·,·,–
CCCn1nc(C(=O)NC2CC2)c2ccccc2c1=O,–,–,–,–,–
CCCCOc1cccc(C(=O)N(Cc2cccs2)c2ccc(OC)cc2)c1,–,–,–,·,·
COc1ccc(OC)c(CNS(=O)(=O)c2cc(-c3onc(C)c3C)ccc2C)c1,–,–,–,·,·
Cc1ccc(N2C(=O)[C@@H]3[C@H](C2=O)[C@H]2C=C(C(=O)c4ccccc4)C=CN2[C@@H]3C(=O)c2ccc(Cl)cc2)cc1,–,28µM,–,–,–
COc1ccc(-c2cc(C3CC3)nc3sc(C#N)c(N)c23)cc1,–,–,–,13µM,–
O=C(CSc1nnc(-c2ccccc2)n1-c1ccc(Cl)cc1)Nc1ccc2cn[nH]c2c1,·,–,·,·,·
Cc1ccccc1C(=O)Nc1ccc2nc(N3CCCCC3)cc(C)c2c1,–,–,–,·,·
COc1ccc(-n2c(C)cc(C3=NNC(=NC4CC4)SC3)c2C)cc1,–,15.8µM,–,–,–
SMILES,TDP-43 yeast inh,FUS suppressor,Abeta yeast res,Mito fusion yeast,aSyn rescue
Cc1ccc2oc(-c3cc(NC(=O)Cc4ccccc4)ccc3Cl)nc2c1,–,–,–,·,·
Cc1cc(=O)n(CC(=O)NCc2ccc(OC(C)C)cc2)c2c1c(C)nn2-c1cccc(F)c1,–,–,–,·,·
CCC(=O)N1CCc2cc(CNS(=O)(=O)c3ccc(C(C)C)cc3)ccc21,20µM,–,–,·,·
O=C(CCCOc1cccc(Br)c1)NCCOc1ccccc1,12.6µM,–,–,–,–
COc1ccccc1Nc1nc(N)nc(CSC(=S)N2CC(C)CC(C)C2)n1 (stereo unspecified),25µM,–,–,?,–
O=C(Nc1ccc(Nc2ccccc2)cc1)c1ccc(Br)o1,–,·,–,–,–

# Screening results from PubChem.
